# Rows were chosen to be rich in hits. Some 14% of all compounds tested hit in one or more screens of this group.
# Pf growth 48h = P. falciparum growth inhibition at 48 hours (one generation). P. falciparum luciferase growth in erythrocytes, 48 h. Potency, µM (top dose mostly 28.7 µM), without a hit: at the top dose activity change, negative = inhibition, most hits filed as inhibitors. actives 5.9% (n = 310,000). AID 504832; also: potency is read from the fitted curve at half-maximal effect
#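 Luminescence readout; reporter = integrated firefly luciferase in P. falciparum. RBC culture at 2% hematocrit, 0.1% parasitemia final, 37 C/5% CO2; decreased signal taken as growth inhibition.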
# HCV inh = blocks hepatitis C virus | Huh7.5.1 HCVcc-Cre infection, luciferase reporter, 44 h | Potency, µM (series often up to 41.8 µM), without a hit: at the highest dose activity change, negative = inhibition, most hits filed as inhibitors | actives 3.4% (n = 340,000); also: potency is read from the fitted curve at half-maximal effect
#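 After 44 h co-culture of compound, cells and HCVcc-Cre (~0.5 moi), substrate is added for 15 min at room temperature and luciferase measured over 15 sec. Cells were seeded at 1,000/well and pre-cultured 4 h.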
# Lassa entry inh = Lassa virus entry inhibition | Lassa virus pseudotype entry inhibition, cell reporter | Potency, µM (top dose mostly 37.9 µM), inactives show top-dose activity change, negative = inhibition, hits mostly inhibitors | actives 1.2% (n = 300,000); calls by dose curve; tested in HEK293 cells; also: potency is read from the fitted curve at half-maximal effect; nearly all actives have a fitted effect of over 50% in size
# Pf growth 96h = P. falciparum growth inhibition at 96 hour, primary screen for plastid delayed-death inhibitors. P. falciparum luciferase reporter growth, 96 h. actives 6.9% (n = 320,000). AID 504834. Potency, µM (top dose mostly 28.7 µM), for inactives: top-dose activity change, negative = inhibition, usual class: inhibitors; also: potency is read from the fitted curve at half-maximal effect
#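 Infected RBCs, 2% Hct / 0.05% parasitemia final; luciferase-reporter P. falciparum; cpd 96 h, 37 C, 5% CO2; luciferase detection reagent; luminescence.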
# HCMV inh = inhibitors of human cytomegalovirus | AID 1259415 | activity change, negative = inhibition, % at 57.5 µM | actives 4.5% (n = 410,000) | HFF cells, HCMV-luciferase reporter, 72 h; active compounds read low; in the data active = activity change below about -60%; inconclusive = no clear call, values can overlap the other calls; inactive = above about -39%
#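 Compounds were evaluated in HFFs infected with an HCMV luciferase reporter virus (MOI 1 PFU/cell). Luciferase in lysates collected 72 h post infection served as the replication measure.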
# MARV entry inh = inhibitors of Marburg virus binding or cell entry; Marburg virus pseudotyped entry inhibition, cell reporter; Potency, µM (top dose mostly 37.8 µM), for inactives: at the highest dose activity change, negative = inhibition, usual class: inhibitors; actives 1.8% (n = 300,000); AID 540276; calls by dose curve; tested in HEK293 cells; also: potency is read from the fitted curve at half-maximal effect
# * marks the source's active call; other numbers are inactive results; ? = inconclusive; . = no result given; ! = a repeat was not active; [ ] = another dose, or the depositor's remark. Unless noted, calls follow the shape of the dose curve; as a rule, active = well fitted inhibition curve with a large enough effect; inconclusive = small, poorly fitted or top-dose-only effect, or another doubt; inactive = no such curve, though single readings can be large or run the other way. % is scaled to controls: 0 for no effect and ±100 for the full control effect.
SMILES,Pf growth 48h,HCV inh,Lassa entry inh,Pf growth 96h,HCMV inh,MARV entry inh
C=CCNc1ncnc2c1ncn2C1OC(CO)C(O)C1O (stereo not drawn),2%,?,?,18%,-16,14µM*
O=[N+]([O-])c1cccc(/C=N/n2cnnc2)c1O,17%,37%,-2%,250%,13,-2%
Cc1ccc(C)c(S(=O)(=O)N2CCN(C(=O)[C@H](Cc3ccccc3)NC(=O)c3ccco3)CC2)c1,.,-2%,-23%[46.1 µM],.,-12,-27%[46.1 µM]
COc1ccc(-c2csc(C(C)(O)c3cccc(OC)c3)n2)cc1 (stereo not drawn),.,.,.,.,-65*,.
O=C(CSc1nc2c(oc3ccccc32)c(=O)n1CC1CCCO1)NCc1ccc(F)cc1 (stereo not drawn),?,?,?,-3%,-35,?
O=C(NCc1ccc(F)cc1)c1cc(C2CCCCN2C(=O)OCCF)on1 (stereo not drawn),.,.,.,.,3,.
COCc1nnc(NC(=O)c2ccc(S(=O)(=O)N(C)c3ccccc3)cc2)o1,?,17%,.,-33%,24,.
CCCSc1nnc(Sc2nnnn2-c2ccccc2)s1,13µM*,?,?,.,-78*,?
COc1ccc(-c2csc(C(C)(O)c3cccnc3)n2)cn1 (stereo not drawn),.,.,.,.,-12,.
CCS(=O)(=O)C1=NN2C(=N)/C(=C\c3ccc(OS(=O)(=O)c4ccccc4)c(OC)c3)C(=O)N=C2S1,?,.,.,9.3µM*,.,.
CCOC(=O)c1cn(CC)c2ccc(S(=O)(=O)N3CC(C)CC(C)C3)cc2c1=O (stereo not drawn),2%,.,-73%[14.3 µM],69%,-14,0%
COc1ccc(NC(=O)C(=O)NCC(=O)Nc2cc(OC)ccc2OC)cc1,-1%,1%,5%,?,17,-26%
CCOc1ccccc1N(C)C(=O)c1ccc2c(=O)n3c(nc2c1)CCCCC3,?,-12%,-26%[46.1 µM],1.5µM*,-22,?
COc1ccc(Cl)cc1NC(=O)c1cc(C)no1,28%,10µM*,5%[46.1 µM],29%,56,5%[46.1 µM]
CC(C)Oc1cc(F)ccc1-c1cc(C(=O)NC2CCCCC2)[nH]n1,.,.,.,.,-38,.
COC(=O)C1(C)NC(=O)c2ccccc2N1 (stereo not drawn),-1%,1%,.,13µM*,6,.
CC(Sc1ccc(Cl)cc1)C(=O)NNC(=O)c1ccccc1O (stereo not drawn),?,?,.,?,12,.
COc1cccc(CN2CCN(S(=O)(=O)c3ccc(NC(C)=O)cc3)CC2)c1OC,?,?,.,8%,16,-12%[46.1 µM]
Cc1cc(SCC#N)n2nc(C)c(-c3ccc(Cl)cc3)c2n1,?,?,-16%,.,?,?
O=C(c1ccc(-c2cc3ccccc3oc2=O)cc1)N1CCN(c2ccc(Cl)cc2[N+](=O)[O-])CC1,?,10µM*,-4%,?,?,3%
CCC(=O)Nc1nnc(SCC(=O)NCC2CCCO2)s1 (stereo not drawn),.,3.5µM*,?,.,9,16%
O=C(/C=C/c1c(F)cccc1Cl)Nc1ncccn1,204%,4%,16%,?,21,-4%
O=C1C2C3C=CC(C3=C(c3ccccc3)c3ccccc3)C2C(=O)N1Cc1ccccc1 (stereo not drawn),.,11µM*,?,35%,-29,?
C1CC1Cc1noc(CN2CCN(C3C4CC5CC(C4)CC3C5)CC2)n1 (stereo not drawn),20%,4%,.,13µM*,-13,.
CCOc1ccc(CCNC(=O)CSc2nnnn2-c2ccccc2Cl)cc1OCC,.,.,4%[46.1 µM],.,5,8%[46.1 µM]
SMILES,Pf growth 48h,HCV inh,Lassa entry inh,Pf growth 96h,HCMV inh,MARV entry inh
Cc1ccc(NC(=O)Nc2nnc(N3CCCC3)s2)cc1C,.,.,-31%[46.1 µM],.,8,-25%[46.1 µM]
COC(=O)[C@@]1(C)[C@H]2C(=O)N(C)C(=O)[C@H]2[C@H]2CN=C(SCc3ccc(Cl)cc3)N21,.,4.5µM*,.,.,28,.
O=C(C1=C[C@@H](c2ccccc2)C[C@@H](OCc2ccc(CO)cc2)O1)N1CCCCCCC1,?,-3%[8.37 µM],.,8.3µM*,-5,.
CCN(C(=O)c1cnc(NC(C)C)cc1C(F)(F)F)c1ccc(Cl)cc1Cl,2.9µM*,10µM*,?,12µM*,-9,?
CCCCC(O)(CCCC)C(=O)N/N=C(\C)c1ccc(Cl)cc1,0%,-18%,-44%[46.1 µM],0%,-8,11µM*
COc1ccc(CN(C)C(=O)c2cc(-c3ccccc3)nc3ccc(C)cc23)c(OC)c1,.,.,.,.,-11,.
CN(C)c1ccc(/C=C/c2nc(-c3ccccc3O)n(-c3ccccc3)n2)cc1,.,.,?,.,-11,8%[46.1 µM]
OCCN1CCN(CC/C=C2/c3ccccc3Sc3ccc(C(F)(F)F)cc32)CC1,6.6µM*,0.89µM*,5.8µM*,8.3µM*!,-30,8.9µM*
Cc1nc2nc(NC(=O)C(C)C)[nH]n2c(=O)c1Cc1ccccc1,.,.,?,.,-9,10%[46.1 µM]
CCOC(=O)c1ccc(NC(=O)c2ccc3c(c2)c(C)c(C)n3Cc2ccc(F)cc2)cc1,.,.,-1%[46.1 µM],.,0,.
Cc1cc(Cn2ccnc2)c(C)c([N+](=O)[O-])c1Cn1ccnc1,10µM*,0%,.,?,-20,-1%
COc1ccc(C(=O)NC(=S)Nc2ccccc2N2CCOCC2)cc1Br,?,16µM*,?,222%,-11,?
OC(c1cccc(Cl)c1)c1ncc(-c2ccc(Oc3ccccc3)cc2)[nH]1 (stereo not drawn),.,.,.,.,-15,.
O=C(Nc1cc(Cl)ccc1N1CCCC1)C1=NN(c2ccccc2)C(=O)CC1,-10%,-30%,.,9.3µM*,?,.
CC(=O)Nc1ccc(Nc2nnc(-c3ccc(C)c(S(=O)(=O)NCC4CCCO4)c3)c3ccccc23)cc1 (stereo not drawn),1µM*,8%,.,1.2µM*,-24,.
CCCNS(=O)(=O)c1ccc(CCC(=O)Nc2ccc3c(c2)OCCO3)cc1,?,?,-1%,?,108,6%
